By AC50 is commonly meant the concentration giving half of the maximal activity seen.

Each structure is given as a SMILES string. “And” between values parts separate entries of the source, which are not always exact repeats. Equal values may be shown once. The source made the active and inactive calls. How the source made its calls: active means hit-call score of the fitted dose curve at least 0.9, where 1 is the maximum; inactive means score below 0.9.

The experiment in a line: CCTE_Simmons_MITO_max_resp_rate: CCTE's HepG2 Seahorse XF Respirometric Screening Assay at Maximal Respiratory State [uncoupled], Simmons Lab (AID 2284002). Conditions: actives raise or lower the signal. The procedure:
CCTE_Simmons_MITO is cell-based, respirometric assay using HepG2 cells and a Seahorse XF Analyzer to measure oxygen consumption rates over four temporal phases spanning a total of 72 minutes: pre-injection (pre-treatment), basal (following test compound injection), maximal (following FCCP uncoupler injection), and inhibited (following rotenone/antimycin A injection)CCTE_Simmons_MITO_max_resp_rate is one of 4 assay components calculated from the CCTE_Simmons_MITO assay. It is designed to make measurements of maximal respiration using a form of respirometric reporter, as detected with […] signals by Seahorse XF96 technology. Data from the assay component CCTE_Simmons_MITO_max_resp_rate was analyzed at the endpoint, CCTE_Simmons_MITO_max_resp_rate_OCR, with bidirectional fitting relative to DMSO as the negative control and baseline of activity. Using a type of respirometric reporter, measures of maximal respiration for gain or loss-of-signal activity can be used to understand cellular oxygen consumption as it relates to cellular respiration. To generalize the intended target to other relatable targets, this assay endpoint is annotated to the mitochondria intended target family, where the subfamily is respiration.
Test chemicals were administered as a titrated series of 7 concentrations from 125 nM up to 100 uM [final] prior to kinetic endpoint detection at 6 minute intervals [3 min mix followed by 3 minutes measure] for 72 minutes. Three biological replicates of technical singles were run for every chemical concentration tested. Dimethylsulfoxide [DMSO] was used as the vehicle control. The electron transport chain inhibitor fenpyroximate was used as the positive control for decreased basal respiration and was administered as a titrated series of 6 concentrations from 250 nM up to 2.75 uM [final] with technical triplicates for the top concentration only. The uncoupler 2,4-dintirophenol was used as the positive control for increased basal respiration and was administered as a titrated series of 6 concentrations from 938 nM up to 40 uM [final] with technical triplicates for the top concentration only. A Seahorse XF Analzyer is required to measure the response.
Consider `CC(=O)[C@H]1CC[C@H]2[C@@H]3CCC4=CC(=O)CC[C@]4(C)[C@H]3CC[C@]12C`, for which the AC50 was 13.4 µM (active).

On to `C=CCOC(Cn1ccnc1)c1ccc(Cl)cc1Cl` (configuration not stated), for which the AC50 was 38.2 µM (active).

On to `Oc1ccc(C(c2ccc(O)cc2)C(Cl)(Cl)Cl)cc1`, for which the AC50 was 21.7 µM (active).

Take `CC(C)CCCCCCc1ccc(O)cc1`: the AC50 was 43.8 µM (active).

For the molecule `O=C(c1ccc(O)cc1O)c1ccc(O)cc1O`, the outcome was inactive.

Consider `CCCCC(CC)COC(=O)c1ccccc1C(=O)O` (configuration not stated), for which the result was inactive.

Regarding `CCCCC(CC)CN1C(=O)C2C3C=CC(C3)C2C1=O` (configuration not stated), the AC50 is 32.1 µM (active).

For the molecule `Cc1nn(C)c(Oc2ccccc2)c1C=NOCc1ccc(C(=O)OC(C)(C)C)cc1`, the AC50 was 884 nM (active) and 948 nM (active).

In the case of `C[C@]12C[C@H](O)[C@H]3[C@@H](CCC4=CC(=O)CC[C@@]43C)[C@@H]1CC[C@@H]2C(=O)CO`, the molecule was classed as inactive.

`CCCCOC(=O)[C@@H](C)Oc1ccc(Oc2ccc(C(F)(F)F)cn2)cc1`: the call was inactive.

For the molecule `CCCCOC(=O)C(C)Oc1ccc(Oc2ccc(C(F)(F)F)cn2)cc1` (configuration not stated), the result was inactive.

With `CC(C)(c1ccc(O)cc1)c1ccc(O)cc1`, the AC50 is 37.1 µM (active) and 34.8 µM (active).

With `N[C@@H](Cc1cc(I)c(Oc2ccc(O)c(I)c2)c(I)c1)C(=O)O`, the call was inactive.

For the molecule `O=C(Nc1ccc([N+](=O)[O-])cc1Cl)c1cc(Cl)ccc1O`, the AC50 is 0.928 µM (active).

For the molecule `O=C(O)C1(C(=O)Nc2ccc(Cl)cc2Cl)CC1`, the AC50 was 37.8 µM (active).

On to `CCOC(=O)NCCOc1ccc(Oc2ccccc2)cc1`, for which the AC50 is 19.8 µM (active).

`N#CSCSc1nc2ccccc2s1`: the AC50 is 22.7 µM (active).

The values above are taken from PubChem BioAssay (EPA / NIEHS).
